This is part of a sample that, as a whole, favours compounds with a hit. Of some 83,000 tested, about 20% had one in any assay.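 Testing used 96-well plates and a 48-hour single-concentration exposure. Example: -40 means 40% of the starting cells died.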 The source made the active and inactive calls. The calls were made as follows: active = growth percent below 10; inactive = the rest.

The test system of this assay is HS 578T breast. Nature of the assay: NCI-60 one-dose screen, 48 h (100 = growth as untreated, 0 = no growth, -100 = all killed). The note with it: 10 µM.
Turning to `COc1cc(/C=C/C(=O)c2ccc(C(F)(F)F)cc2)ccc1Oc1nc(Nc2ccc(F)cc2)nc(N(C)C)n1`, the growth was 91.6% (inactive). With `Cc1ccc(/C=C/C(=O)c2ccc(NC(=O)CSc3nnc(-c4c[nH]c5ccccc45)n3-c3ccccc3)cc2)c(C)c1` the figure was 67.8% (inactive); with `COc1ccc(/C=C/C(=O)c2ccc(S(=O)(=O)NCCNc3nc(Nc4ccc(F)cc4)nc(N(C)C)n3)cc2)cc1`, 39% (inactive); with `N#Cc1c(-c2ccc(Cl)cc2)cc(-c2ccccc2)nc1OCc1ccccc1`, 85.2% (inactive). The result for `Nc1nnc(-c2c[nH]c3ncccc23)c(-c2c[nH]c3ccc(Br)cc23)n1` reads 33.7% (inactive); that for `CC(=O)OC[C@@]1(C)C2CC[C@]3(C)C(CC=C4C5CC(C)(C)CC[C@]5(C(=O)Nc5ccccc5)CC[C@]43C)[C@@]2(C)C[C@@H](OC(C)=O)[C@@H]1OC(C)=O` (some centres not stated), 52.3% (inactive); that for `O=C(CSc1nnc(-c2c[nH]c3ccccc23)n1-c1ccccc1)Nc1ccc(C(=O)/C=C/c2cccc([N+](=O)[O-])c2)cc1`, 74% (inactive).

`C/C(=C\c1ccc(O)cc1O)c1ccc2ccc(O)cc2[o+]1`: the growth was 90.2% (inactive). With `CCCCOc1ccc(Nc2nc3ccccc3nc2Nc2ccc(OCCCC)cc2)cc1` the figure was 103% (inactive); with `Nc1nc(Nc2ccc(Cl)cc2)nn1Cc1cccc(Br)c1`, 18.2% (inactive). The result for `COc1ccc(/C=N/N=C(\C)c2ccc3c(c2)Nc2ccccc2S3)cc1O` reads 73.7% (inactive); that for `O=C(CSc1nnc(-c2c[nH]c3ccccc23)n1-c1ccccc1)c1ccc(Br)cc1`, 52.3% (inactive); that for `COC(=O)c1c(C(=O)OC)c2n(c1C)[C@@H]([C@@H](C)[C@H]1CC[C@H]3[C@@H]4CCC5=CC(=O)CC[C@]5(C)[C@H]4CC[C@]13C)SC2`, 56.6% (inactive). With `COc1ccc(C(=O)/C=C/c2cc(C(F)(F)F)cc(C(F)(F)F)c2)cc1S(N)(=O)=O` the figure was -12.8% (active); with `CCCn1c(O)c(N=Nc2nc(-c3cc4ccccc4oc3=O)cs2)c2cc(Br)ccc21`, 83.4% (inactive); with `O/N=C(\CSc1nnc(-c2c[nH]c3ccccc23)n1-c1ccccc1)c1ccc(Br)cc1`, -39.4% (active).

`CC(=O)Oc1ccccc1C(=O)Oc1ccc(C(=O)/C=C/c2ccncc2)cc1`: the growth was 32.8% (inactive). The result for `CC(=O)C1=C(C)NC(SCC(=O)Nc2ccc(S(=O)(=O)Nc3cc(C)on3)cc2)=NC1c1ccccc1` (configuration not stated) reads 95.6% (inactive).

As for `COc1cc2c3c(n(CCCn4ccnc4)c(=O)c2cc1OC)-c1nc2c(cc1C3=O)OCO2`, the growth was 119% (inactive).

Consider `O=S(=O)(Nc1ncccn1)c1ccc(-n2c(-c3ccc(Br)cc3)nc(-c3ccccc3)c2-c2ccccc2)cc1`, for which the growth is 20.4% (inactive). With `COc1ccc(-c2cc(C(=O)N=Nc3c(O)[nH]c4ccc(Br)cc34)c3ccccc3n2)cc1` the figure was 61.6% (inactive). In the case of `CCOC(=O)CNC(=O)CN(Cc1ccccc1)C(=O)[C@@]1(C)CCC[C@]2(C)[C@H]3CC4C(C(C)C)=C[C@]3(CC[C@H]21)[C@@H]1C(=O)CCC(=O)[C@H]41`, the growth was 52.6% (inactive). With `CC1(c2ccccc2)NC(=O)N(CC(=O)Nc2ccc(C(=O)/C=C/C=C/c3ccccc3)cc2)C1=O` (configuration not stated) the figure was 57.6% (inactive); with `O=c1c2ccccc2nc(COc2ccccc2)n1/N=C/c1ccc(F)cc1`, 90.5% (inactive). With `COc1ccc(-c2cc(-c3cc(C(=O)c4ccccc4)n4ccc(C)cc34)nc(N)c2C#N)cc1` the figure was 8.95% (active); with `COc1cc(C2CC(c3ccc(C)cc3)=Nc3c(N)nc(N)nc3N2)ccc1Oc1nc(Nc2ccc(F)cc2)nc(N(C)C)n1` (configuration not stated), 57.6% (inactive); with `O=C(Nc1cccc(C(F)(F)F)c1)c1cncc(C#Cc2cnc3ccc(N4CCOCC4)nn23)c1`, -22.4% (active). With `CC(=O)Nc1ccc(-c2cn(-c3cccc(C(=O)Nc4ccc(F)c(C(F)(F)F)c4)c3)nn2)cn1` the figure was 7.97% (active); with `CN(C(=O)c1ccc(C(F)(F)F)cc1C(F)(F)F)c1sc2c(c1C#N)CCC(=O)C2`, 69.4% (inactive). Regarding `C#CCNC(=O)CCC(=O)OC[C@]12CC[C@@H](C(=C)C)[C@@H]1C1CC[C@@H]3[C@@]4(C)CCCNC(C)(C)[C@@H]4CC[C@@]3(C)[C@]1(C)CC2` (some centres not stated), the growth was 14.4% (inactive). In the case of `COc1ccc2[nH]cc(/C=N/Nc3ccc(Br)cn3)c2c1`, the growth was 25.8% (inactive).

Regarding `[2H]C([2H])([2H])Oc1ccc2ncc(C#Cc3cncc(C(=O)Nc4ccc(CN5CCN(C)CC5)c(C(F)(F)F)c4)c3)n2n1`, the growth was -47.9% (active).

The record behind these values is PubChem BioAssay (NCI).
